Test results published in PubChem BioAssay.
Active and inactive are the calls of the source.

Assays:
[1] = small molecules captured by biotinylated probe aFSTL3 – biochemical, small-molecule microarray, fluorescence 635/667, stem cell growth factor project, primary screen (AID 1064); details: higher = more signal;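 also: measures binding of the biotinylated anti-FSTL3 antibody to printed compounds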
[2] = binders from COS7 lysate, DM2A8 probe, primary screen, torsin A project, cell lysate, small-molecule microarray, fluorescence 635/667 (AID 1065); details: higher = more signal, COS7 lysate expressing mutant human TOR1A
[3] = small molecules captured by biotinylated probe aFGF2 – biochemical, small-molecule microarray, fluorescence 635/667, stem cell growth factor project, primary screen (AID 1067); details: higher = more signal;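 also: measures binding of biotinylated aFGF2 protein to printed compounds on slides; z-score merges feature fluorescence and signal-to-noise across triplicate slides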
[4] = small molecules captured by biotinylated probe aFGF10 – biochemical, small-molecule microarray, fluorescence 635/667, stem cell growth factor project, primary screen (AID 1071); details: higher = more signal;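 also: score merges 667 nm spot intensity and signal to noise from triplicate slides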
[5] = molecular target: Neurogenic locus notch homolog protein 2 (Homo sapiens) (UniProt Q04721); experiment: small molecules binding Notch2 protein – biochemical, small-molecule microarray, 635 nm fluorescence, stem cell growth factors, primary screen (AID 1073); details: higher = more signal
[6] = molecular target: Pro-neuregulin-1, membrane-bound isoform (Homo sapiens) (UniProt Q02297); experiment: small molecules binding neuregulin-1 protein – biochemical, small-molecule microarray, fluorescence 635/667, psychiatric disease protein project, primary screen (AID 1075); details: NRG1 binding, 635 nm fluorescence, higher = more signal;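 also: score combines 667 nm spot fluorescence with signal to noise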
[7] = tested on: Neuregulin-1 EGF-like domain; experiment: small molecules binding NRG1 EGF domain – biochemical, small-molecule microarray, 635 nm fluorescence, primary screen (AID 1081); details: higher = more signal;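 also: binding of the protein to compounds printed on small-molecule microarray slides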
[8] = FRG1 expression reporter modulators in myotubes – cell-based, C2C12 myotubes, firefly/Renilla luciferase, luminescence, FRG1 inhibition for FSHD, primary screen (AID 1084); details: FRG1 promoter luciferase, higher = more signal, called active from +8 up or from −8 down
[9] = small molecules captured by biotinylated probe aFST – biochemical, small-molecule microarray, fluorescence 635/667, stem cell growth factor project, primary screen (AID 1086); details: higher = more signal;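 also: score merges 667 nm fluorescence with signal-to-noise of each printed compound spot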
[10] = binders of probe aHhip on microarray, primary screen, stem cell growth factor project, biochemical, small-molecule microarray, fluorescence 635/667 (AID 1087); details: higher = more signal;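 also: score merges spot fluorescence at 667nm with spot signal to noise ratio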
[11] = tested on: PRMT1 (protein arginine N-methyltransferase 1); experiment: small molecules binding arginine methyltransferase PRMT1 – biochemical, small-molecule microarray, 635 nm fluorescence, primary screen (AID 1088); details: higher = more signal;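 also: binding of Prmt1 protein to compounds spotted on small-molecule microarray slides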
[12] = growth effects on S. cerevisiae YJM789 – YJM789 clinical isolate, OD600, 24 h, basal, primary screen (AID 1089); details: higher = more signal, called active from +8 up or from −8 down;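 also: growth of clinical yeast isolate S. cerevisiae YJM 789 seeded 1000 cells per well; test concentration not given here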
[13] = S. pombe growth modifiers, basal conditions – strain 972, OD600, 24 h, no modulator, primary screen (AID 1090);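 also: basal condition with compound alone and no growth modifier present; test concentration not given here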; details: S. pombe 972 growth, higher = more signal, called active from +8 up or from −8 down
[14] = budding yeast growth modifiers under rapamycin – strain BY4716, OD600, 96 h, primary screen (AID 1091); also: test concentration not given here; details: S. cerevisiae BY4716 + rapamycin, higher = more signal, called active from +8 up or from −8 down
[15] = molecular target: Torsin-1A-interacting protein 2 (Homo sapiens) (UniProt Q8NFQ8); experiment: small molecules binding lysate-expressed LULL1 – cell lysate, human LULL1 lysate, 635/667 nm fluorescence, primary screen (AID 1092); details: small-molecule microarray, hLULL1 lysate binding, 635 nm fluorescence; higher = more signal;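 also: probe is lysate of COS7 cells overexpressing human LULL1; score merges per-feature 667 nm fluorescence with signal-to-noise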
[16] = optical density change of DRC41 E. coli – strain DRC41, OD650, 24 h, E. coli filamentation project, primary screen (AID 1093);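 also: MC1000 strain lacking acrAB efflux and sulA so SOS filamentation is blocked; test concentration not given here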; details: E. coli DRC41 growth, higher = more signal, called active from +8 up or from −8 down
[17] = probe aLefty2 binding to arrayed compounds – biochemical, biotinylated probe, 635/667 nm fluorescence, primary screen (AID 1094); details: small-molecule microarray, higher = more signal;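 also: score merges spot fluorescence near 667 nm with spot signal-to-noise ratio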
[18] = tested on: Noggin (protein binding on small-molecule microarray); experiment: small molecules binding Noggin protein – biochemical, 635/667 nm fluorescence, primary screen (AID 1095); details: 635 nm fluorescence, higher = more signal;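 also: score merges 667 nm feature fluorescence with signal to noise over triplicate slides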
[19] = molecular target: Neurogenic locus notch homolog protein 3 (Homo sapiens) (UniProt Q9UM47); experiment: small molecules binding NOTCH3 protein – biochemical, 635/667 nm fluorescence, primary screen (AID 1096); details: small-molecule microarray, 635 nm fluorescence, higher = more signal
[20] = probe aEGFR binding to arrayed compounds – biochemical, biotinylated probe, 635/667 nm fluorescence, primary screen (AID 1097); details: small-molecule microarray, higher = more signal;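 also: probe is a biotinylated anti-EGFR antibody binding compounds printed on slides; score combines fluorescence near 667 nm and signal to noise of each spot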

Torsin-1A-interacting protein 2 (Homo sapiens), sequence (Q8NFQ8 whole entry, looked up): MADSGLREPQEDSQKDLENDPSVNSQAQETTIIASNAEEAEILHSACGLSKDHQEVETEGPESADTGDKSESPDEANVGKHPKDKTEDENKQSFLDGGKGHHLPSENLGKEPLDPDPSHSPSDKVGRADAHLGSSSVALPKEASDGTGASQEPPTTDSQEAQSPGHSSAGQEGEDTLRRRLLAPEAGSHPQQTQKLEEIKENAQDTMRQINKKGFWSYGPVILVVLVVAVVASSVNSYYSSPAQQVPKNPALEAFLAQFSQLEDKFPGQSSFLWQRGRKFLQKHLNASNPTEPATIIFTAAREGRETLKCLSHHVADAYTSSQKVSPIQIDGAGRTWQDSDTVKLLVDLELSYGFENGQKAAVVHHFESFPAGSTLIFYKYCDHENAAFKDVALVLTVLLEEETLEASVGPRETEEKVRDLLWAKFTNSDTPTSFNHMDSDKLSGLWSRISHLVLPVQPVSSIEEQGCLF
Neurogenic locus notch homolog protein 2 (Homo sapiens), sequence (Q04721 whole entry, looked up, canonical isoform): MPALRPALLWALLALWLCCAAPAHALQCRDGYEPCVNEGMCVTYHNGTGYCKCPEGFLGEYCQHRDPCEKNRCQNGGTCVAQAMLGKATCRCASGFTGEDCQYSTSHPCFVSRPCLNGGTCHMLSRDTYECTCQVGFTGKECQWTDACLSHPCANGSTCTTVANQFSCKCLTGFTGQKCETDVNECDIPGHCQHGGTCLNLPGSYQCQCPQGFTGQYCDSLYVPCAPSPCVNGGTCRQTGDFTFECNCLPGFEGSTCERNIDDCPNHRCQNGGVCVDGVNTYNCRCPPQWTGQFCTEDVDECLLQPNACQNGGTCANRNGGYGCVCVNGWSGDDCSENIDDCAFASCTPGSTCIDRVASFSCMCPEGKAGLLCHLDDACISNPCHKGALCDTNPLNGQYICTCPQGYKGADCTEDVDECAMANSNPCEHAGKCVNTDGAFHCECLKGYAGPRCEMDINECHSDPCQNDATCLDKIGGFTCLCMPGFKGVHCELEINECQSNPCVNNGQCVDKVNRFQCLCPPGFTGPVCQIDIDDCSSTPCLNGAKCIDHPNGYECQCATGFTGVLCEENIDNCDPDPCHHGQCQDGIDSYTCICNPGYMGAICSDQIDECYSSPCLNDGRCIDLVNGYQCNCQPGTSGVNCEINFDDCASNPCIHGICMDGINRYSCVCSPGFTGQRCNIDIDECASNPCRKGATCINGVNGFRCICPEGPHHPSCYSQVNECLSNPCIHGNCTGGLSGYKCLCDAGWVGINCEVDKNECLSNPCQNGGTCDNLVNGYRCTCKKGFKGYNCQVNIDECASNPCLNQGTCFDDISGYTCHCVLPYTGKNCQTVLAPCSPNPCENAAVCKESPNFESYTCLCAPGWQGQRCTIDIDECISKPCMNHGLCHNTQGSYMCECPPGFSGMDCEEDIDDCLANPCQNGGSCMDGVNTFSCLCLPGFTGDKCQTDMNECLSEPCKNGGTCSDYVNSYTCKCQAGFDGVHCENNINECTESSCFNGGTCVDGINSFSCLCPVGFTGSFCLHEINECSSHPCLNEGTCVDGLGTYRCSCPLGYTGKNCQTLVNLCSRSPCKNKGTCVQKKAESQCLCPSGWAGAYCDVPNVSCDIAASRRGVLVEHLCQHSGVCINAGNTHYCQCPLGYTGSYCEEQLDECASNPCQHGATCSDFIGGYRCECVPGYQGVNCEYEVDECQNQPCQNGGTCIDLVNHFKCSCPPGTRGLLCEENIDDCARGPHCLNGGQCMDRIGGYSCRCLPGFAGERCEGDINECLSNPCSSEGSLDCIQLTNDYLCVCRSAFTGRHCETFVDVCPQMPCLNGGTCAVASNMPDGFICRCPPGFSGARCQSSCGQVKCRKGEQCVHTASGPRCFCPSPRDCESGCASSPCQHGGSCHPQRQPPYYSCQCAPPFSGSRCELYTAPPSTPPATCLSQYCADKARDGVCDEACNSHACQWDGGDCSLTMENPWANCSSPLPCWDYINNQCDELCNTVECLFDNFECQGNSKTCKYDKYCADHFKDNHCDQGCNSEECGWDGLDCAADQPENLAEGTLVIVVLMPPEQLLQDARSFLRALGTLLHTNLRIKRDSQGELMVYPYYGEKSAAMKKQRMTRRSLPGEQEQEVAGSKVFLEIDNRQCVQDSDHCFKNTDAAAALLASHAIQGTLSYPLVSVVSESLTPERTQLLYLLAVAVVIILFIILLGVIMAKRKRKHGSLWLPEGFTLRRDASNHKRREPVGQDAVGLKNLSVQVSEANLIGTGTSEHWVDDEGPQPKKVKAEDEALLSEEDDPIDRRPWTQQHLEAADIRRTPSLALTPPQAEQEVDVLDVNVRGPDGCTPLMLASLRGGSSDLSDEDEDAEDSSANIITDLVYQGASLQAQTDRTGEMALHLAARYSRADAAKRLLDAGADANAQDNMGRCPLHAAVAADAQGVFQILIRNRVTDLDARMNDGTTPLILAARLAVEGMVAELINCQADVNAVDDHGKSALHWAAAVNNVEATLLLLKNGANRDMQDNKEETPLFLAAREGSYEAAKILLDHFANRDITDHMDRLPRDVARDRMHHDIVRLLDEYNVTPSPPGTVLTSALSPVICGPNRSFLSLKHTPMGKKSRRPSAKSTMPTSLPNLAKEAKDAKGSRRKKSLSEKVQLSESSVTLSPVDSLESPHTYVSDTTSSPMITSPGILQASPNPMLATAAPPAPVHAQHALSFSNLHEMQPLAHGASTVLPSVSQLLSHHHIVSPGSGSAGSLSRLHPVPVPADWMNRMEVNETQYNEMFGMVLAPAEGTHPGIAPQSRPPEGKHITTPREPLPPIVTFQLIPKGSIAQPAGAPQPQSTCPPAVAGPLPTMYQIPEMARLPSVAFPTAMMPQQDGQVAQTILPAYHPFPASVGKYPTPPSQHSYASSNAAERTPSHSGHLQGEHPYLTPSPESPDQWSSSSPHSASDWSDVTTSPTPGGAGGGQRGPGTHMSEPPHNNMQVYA
Pro-neuregulin-1, membrane-bound isoform (Homo sapiens), sequence (Q02297 whole entry, looked up, the tested form may be a part, canonical isoform): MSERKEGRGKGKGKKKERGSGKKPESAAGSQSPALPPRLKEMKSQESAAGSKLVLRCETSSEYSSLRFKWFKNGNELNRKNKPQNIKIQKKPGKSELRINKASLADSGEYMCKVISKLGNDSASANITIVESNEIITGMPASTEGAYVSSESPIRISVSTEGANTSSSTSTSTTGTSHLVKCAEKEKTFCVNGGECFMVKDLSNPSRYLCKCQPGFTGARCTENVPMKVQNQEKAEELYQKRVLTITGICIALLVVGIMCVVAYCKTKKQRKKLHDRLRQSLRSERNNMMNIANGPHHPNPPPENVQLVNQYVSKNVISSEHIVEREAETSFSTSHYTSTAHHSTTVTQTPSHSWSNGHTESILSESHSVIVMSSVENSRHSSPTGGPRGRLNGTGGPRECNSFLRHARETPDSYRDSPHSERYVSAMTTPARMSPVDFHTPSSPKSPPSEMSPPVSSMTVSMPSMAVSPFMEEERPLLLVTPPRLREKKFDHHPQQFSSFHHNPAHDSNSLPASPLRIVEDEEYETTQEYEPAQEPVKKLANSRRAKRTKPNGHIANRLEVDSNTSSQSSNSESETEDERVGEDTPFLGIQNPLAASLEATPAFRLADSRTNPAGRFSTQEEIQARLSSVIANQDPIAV

Compound	composite z-score [1]	composite z-score [2]	composite z-score [3]	composite z-score [4]	composite z-score [5]	composite z-score [6]	composite z-score [7]	z-score [8]	composite z-score [9]	composite z-score [10]	composite z-score [11]	z-score [12]	z-score [13]	z-score [14]	composite z-score [15]	z-score [16]	composite z-score [17]	composite z-score [18]	composite z-score [19]	composite z-score [20]
C=CC[C@@]1(C(=O)O)N=C(c2ccc(OCCCO)cc2)O[C@@H]1c1ccccc1CN=[N+]=[N-]	-0.232	0.334	-0.0518	0.744	0.955	1.79	1.08	4 (inactive)	0.0959	-0.007	0.753	-1.23 (inactive)	-2.27 (inactive)	-1.95 (inactive)	3.34	0.788 (inactive)	0.0806	0.373	0.942	0.0209
COC(=O)[C@@]1(Cc2ccccc2CN=[N+]=[N-])COC(c2ccc(OCCCO)cc2)=N1	1.28	-1.34	-0.245	-0.565	-1.79	0.305	0.62	-0.988 (inactive)	-0.575	-0.137	1.26	-1.38 (inactive)	-6.67 (inactive)	-1.9 (inactive)	3.04	0.441 (inactive)	0.175	-1.69	-1.25	-0.442
[N-]=[N+]=NCc1ccccc1C[C@]1(C(=O)NCc2ccccc2)N=C(c2ccc(OCCCO)cc2)O[C@H]1c1ccccc1CN=[N+]=[N-]	1.79	0.227	0.14	0.0819	1.13	1.73	1.16	0.976 (inactive)	0.654	-0.082	1.37	1.27 (inactive)	0.736 (inactive)	22.6 (active)	3.25	1.79 (inactive)	-0.106	-0.243	0.561	0.0506
O=C(NCCO)C1=C[C@H](Oc2ccccc2I)[C@@H](O)[C@H](NCc2ccc(F)cc2)C1	0.175	0.917	-0.145	1.38	-0.627	-0.835	-1.68	-0.766 (inactive)	-0.459	0.0722	0.517	0.0567 (inactive)	-20.5 (active)	-0.455 (inactive)	-0.992	-0.909 (inactive)	-0.212	1.66	-0.0545	-0.202
O=C1O[C@H](c2ccccc2)[C@H](c2ccccc2)N2[C@H]1[C@@H](C(=O)NC[C@H](O)c1ccccc1)[C@]1(C(=O)Nc3ccc(C#CCCO)cc31)[C@H]2c1ccccc1OCCO	-0.211	0.307	-0.141	0.453	0.253	1.25	1.34	-0.0302 (inactive)	0.152	0.0505	1.54	1.14 (inactive)	-2.23 (inactive)	3.41 (inactive)	2.22	1.19 (inactive)	-0.0499	0.795	0.325	-0.139
O=c1cccc(-c2ccccc2C(F)(F)F)o1	0.912	-0.0924	0.409	-0.331	-0.489	-0.168	0.381	0.364 (inactive)	0.862	0.173	-0.205	-0.35 (inactive)	-0.392 (inactive)	0.591 (inactive)	1.08	-0.582 (inactive)	0.659	-0.798	-0.85	0.323
CC(C)C[C@@H]1NC(=O)[C@H]2C[C@@H](C(=O)NCCCCCNC(=O)CS)[C@@H](c3ccc(O)cc3)N2C1=O	-0.208	0.929	0.283	0.834	0.74	1	1.3	-0.232 (inactive)	0.0724	-0.236	1.54	0.553 (inactive)	-0.12 (inactive)	0.871 (inactive)	2.11	0.488 (inactive)	-0.077	0.528	0.634	-0.0007
C=C(CCCC)C(=O)CC[C@H](OC(=O)c1cccnc1)c1ccc(CO)o1	-0.426	1.08	-0.0752	0.797	0.816	0.407	1.23	-0.0577 (inactive)	0.606	-0.134	1.55	-0.697 (inactive)	-0.176 (inactive)	-0.036 (inactive)	2.07	-0.0138 (inactive)	0	1.47	1.13	0.045
CC(C)(C)OC(=O)CC[C@]1(C(N)=O)N=C(c2ccc(OCCCO)cc2)O[C@H]1c1ccccc1CN=[N+]=[N-]	0.68	1.13	0.191	0.873	1.53	2.66	1.47	5.29 (inactive)	0.441	0.0722	1.15	1.33 (inactive)	0.835 (inactive)	0.56 (inactive)	3.62	0.528 (inactive)	0.314	0.0447	1.08	0.306
COC(=O)[C@@]1(Cc2ccc(OC)cc2)[C@H]2c3cc(C(=O)N4CCCC4)n(CCc4ccc(OC)c(Br)c4)c3C[C@H]2CN1C(=O)c1ccccc1	1.02	-0.116	0.159	0.929	1.04	2.17	1.44	1.25 (inactive)	0.546	0.21	-1.11	0.0024 (inactive)	0.111 (inactive)	-0.751 (inactive)	3.27	0.615 (inactive)	0.153	-0.802	-0.0445	-0.0357
CC[C@H](C)C(=O)O[C@H]1CC[C@]2(C)C3=C(CCC2C1(C)C)[C@]1(C)CC[C@H]([C@H](C)CCCC(C)C)[C@@]1(C)CC3 (stereo not given in full)	-0.598	0.191	-0.0691	0.332	0.414	0.0345	0.966	0.169 (inactive)	0.0889	0.315	0.0683	0.737 (inactive)	0.14 (inactive)	0.17 (inactive)	0.125	2.24 (inactive)	-0.108	0.296	0.854	-0.0431
CO[C@H]1O[C@H](CO)[C@@H](OC(=O)Nc2ccc(C(F)(F)F)cc2)[C@H](OC(=O)Nc2ccccc2-c2ccccc2)[C@H]1OC(=O)Nc1ccccc1-c1ccccc1	-0.288	1.16	0.0276	0.988	1.04	0.802	1.36	2.53 (inactive)	0.997	-0.0645	1.54	1.32 (inactive)	2.36 (inactive)	29.9 (active)	3.29	0.0918 (inactive)	0.0079	1.21	1.06	0.0108
COc1ccc(NN2C(C(O)c3cc(C(F)(F)F)cc(C(F)(F)F)c3)C=CC3C(=O)N(C4CCCCC4)C(=O)C32)cc1 (stereo not given)	0.844	0.301	0.483	0.397	1.37	1.02	1.11	-0.68 (inactive)	1.36	1.67	1.28	-0.0995 (inactive)	0.495 (inactive)	0.518 (inactive)	2.59	-0.804 (inactive)	0.849	0.535	1.06	0.705
CC#CCO[Si](C#CCCCCCC)(C(C)C)C(C)C	1.3	-0.134	-0.24	-1.16	-1.9	-0.353	0.439	-0.524 (inactive)	-1.3	-0.341	0.276	0.176 (inactive)	-19.1 (active)	-1.61 (inactive)	0.373	-0.0013 (inactive)	0.137	-2.8	-1.16	-0.466
COCCOC(=O)N1C(=O)[C@@]2(c3cc(C#Cc4ccc(OC)cc4)ccc31)[C@H](c1ccc(OCCO)cc1)N1[C@H](c3ccccc3)[C@H](c3ccccc3)OC(=O)[C@H]1[C@@H]2C(=O)N1CCCCCCC1	2.51	0.351	0.684	0.315	0.753	1.52	1.01	-0.531 (inactive)	2.75	2.59	1.49	-1.32 (inactive)	-0.0066 (inactive)	3.2 (inactive)	3.3	0.106 (inactive)	1.45	2.09	0.955	0.882
CN(C)CCCC[C@@H]1NC(=O)[C@@H]2C[C@H](C(=O)NCCCCCCNC(=O)CS)[C@H](c3cccc(OCCO)c3)N2C1=O	0.0594	0.353	-0.0621	0.628	-0.453	0.67	0.838	-0.786 (inactive)	0.123	0.0373	1.39	-0.283 (inactive)	-0.0576 (inactive)	-0.471 (inactive)	1.18	-0.142 (inactive)	0.0575	0.333	0.131	0.124
C=CCC(OC(C)=O)[C@@H]1[C@@H](N(Cc2cc3ccccc3o2)C(=O)Cc2ccc(OC)cc2)c2cc(OCCCO)ccc2N1C(=O)Cc1ccc(OC)cc1 (stereo not given in full)	-0.186	0.0357	-0.0459	0.0855	-0.144	-0.0625	0.0781	-1.19 (inactive)	-0.0586	0.0623	0.0873	-0.484 (inactive)	0.142 (inactive)	-0.197 (inactive)	0.0103	-0.847 (inactive)	-0.0757	0.312	-0.293	-0.108
COc1ccc(CCNC(=O)[C@@]2(C)c3ccccc3C(=O)N(Cc3cc(C(F)(F)F)cc(C(F)(F)F)c3)[C@H]2c2ccc(CO)cc2)cc1	1.42	1.35	0.383	-0.27	-0.57	1.73	1.3	-1.62 (inactive)	0.169	1.69	1.53	0.182 (inactive)	-0.836 (inactive)	1.09 (inactive)	1.7	1.02 (inactive)	0.795	0.179	0.0336	0.577
COc1ccccc1CN1C(=O)c2ccccc2[C@@H](C(=O)NCCCN(C)C)[C@@H]1c1ccc(CO)cc1	-0.192	0.132	-0.161	0.461	-0.203	0.648	0.695	-3.53 (inactive)	0.0644	-0.266	-1.06	-0.376 (inactive)	-2.26 (inactive)	-1.63 (inactive)	-1.07	0.874 (inactive)	-0.135	-0.649	-0.784	-0.111
COc1ccc([Si](C)(C)[C@H]2[C@H](CC(=O)N3Cc4ccccc4C[C@H]3CO)O[C@@]3(C(=O)N(Cc4cccc(N5C(=O)c6cccc7cccc5c67)c4)c4ccccc43)[C@@H]2C)cc1	-0.581	0.847	-0.0859	0.539	0.0297	0.997	1.03	-2.61 (inactive)	0.487	-0.648	1.56	-0.0979 (inactive)	0.39 (inactive)	1.77 (inactive)	2.14	-0.0872 (inactive)	-0.173	1.57	1.13	-0.122
